{"source": "PubChem BioAssay (NCATS)", "note": "Values joined by “and” are separate entries in the source; they are usually repeats but may differ in a detail not shown here. Equal entries are not always repeated. Results filed as inconclusive are left out. Active and inactive are the calls of the source. Unless noted, calls come from the whole dose curve; as a rule, active = well fitted curve in the direction sought with a large enough effect; inconclusive = small, poorly fitted or top-dose-only effect, or another doubt; inactive = no such curve, though single readings can be large; an effect the other way counts as inactive or inconclusive. Potency is the fitted concentration of half-maximal effect."}
{"system": "not listed separately", "experiment": "Primary qHTS to identify inhibitors of SARS-CoV-2 cell entry (AID 1645846; calls by dose curve; note: nearly all actives have a fitted effect of over 45% in size)", "settings": "SARS-CoV-2 pseudovirus cell entry assay, luminescence; activity change, negative = inhibition: at 57.1 µM (top of the series) unless noted; series mostly up to 57.1 µM", "outline": "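HEK293-ACE2 (Expi293F, stable hACE2), 1500 cells/well, o/n 37C; cpd 23 nL pin, 1 h; MLV-PP w/ SARS-CoV-2-S (Wuhan-Hu-1, Δ19 C-term); 48 h 37C; Bright-Glo luminescence; normalized vs S-PP and bald PP.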", "units": {"activity change, negative = inhibition": "%"}}
{"compound": "Cc1cc(SCc2sc(-c3ccc(C(F)(F)F)c(F)c3)nc2C)ccc1OCC(=O)O", "outcome": "inactive"}
{"compound": "CC(C)(C)NCC(O)c1cc(Cl)c(N)c(Cl)c1", "note": "(stereo unspecified)", "activity change, negative = inhibition": 0.184}
{"compound": "Oc1ccc(Cl)cc1Cc1ccccc1", "activity change, negative = inhibition": -21.8}
{"compound": "C=C1CC[C@@]2(O)[C@H]3Cc4ccc(O)c5c4[C@@]2(CCN3CC2CC2)[C@H]1O5", "outcome": "inactive"}
{"compound": "CC[C@@H](CO)NC(=O)[C@@H]1C=C2c3cccc4[nH]cc(c34)C[C@H]2N(C)C1", "activity change, negative = inhibition": -4.87}
{"compound": "COC[C@@H](NC(C)=O)C(=O)NCc1ccccc1", "outcome": "inactive"}
{"compound": "Oc1cc(Cl)ccc1Oc1ccc(Cl)cc1Cl", "Potency": "25.1 µM (active)"}
{"compound": "CCCC1CCCCN1", "note": "(stereo unspecified)", "outcome": "inactive"}
{"compound": "CC(C)=CC1C(C(=O)OCc2cccc(Oc3ccccc3)c2)C1(C)C", "note": "(stereo unspecified)", "outcome": "inactive"}
{"compound": "CCC(C(N)=O)N1CCCC1=O", "note": "(stereo unspecified)", "activity change, negative = inhibition": -16.2}
{"compound": "C[C@]12CCC(=O)C(O)=C1CC[C@@H]1[C@@H]2CC[C@]2(C)C(=O)CC[C@@H]12", "outcome": "inactive [at 114 µM]"}
{"compound": "Cc1sc2c(c1C)C(c1ccc(Cl)cc1)=N[C@@H](CC(=O)OC(C)(C)C)c1nnc(C)n1-2", "activity change, negative = inhibition": -18.3}
{"compound": "CC(=O)Nc1cc([As](=O)(O)O)ccc1O", "activity change, negative = inhibition": -7.63}
{"compound": "c1ccc2c(c1)Nc1ccccc1S2", "outcome": "inactive"}
{"compound": "COc1ccc(C(=O)c2c(C)n(CCN3CCOCC3)c3ccccc23)cc1", "Potency": "31.6 µM (active)"}
{"compound": "CNC(=O)c1ccc(N2C(=S)N(c3ccc(C#N)c(C(F)(F)F)c3)C(=O)C23CCC3)cc1F", "activity change, negative = inhibition": -17.3}
{"compound": "O=C(O)P(=O)(O)O", "outcome": "inactive"}
{"compound": "CC(C)NCC(O)c1ccccc1Cl", "note": "(stereo unspecified)", "outcome": "inactive"}
{"compound": "C[C@]12CC[C@H]3[C@@H](CCC4=CC(=O)CC[C@@H]43)[C@@H]1CC[C@@H]2OC(=O)CCc1ccccc1", "activity change, negative = inhibition": 2.01}
{"target": "Papain (Carica papaya) (UniProt P00784)", "sequence (P00784 whole entry, looked up)": "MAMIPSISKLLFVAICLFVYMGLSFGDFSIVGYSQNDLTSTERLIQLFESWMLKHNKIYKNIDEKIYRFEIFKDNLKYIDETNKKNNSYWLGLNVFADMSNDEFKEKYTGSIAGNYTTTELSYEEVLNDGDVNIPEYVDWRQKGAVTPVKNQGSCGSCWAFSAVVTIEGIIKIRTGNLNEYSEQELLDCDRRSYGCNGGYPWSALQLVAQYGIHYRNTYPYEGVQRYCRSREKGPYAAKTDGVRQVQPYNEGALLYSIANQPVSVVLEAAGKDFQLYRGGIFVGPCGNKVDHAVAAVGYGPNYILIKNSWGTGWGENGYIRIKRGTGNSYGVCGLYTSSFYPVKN", "experiment": "Primary qHTS assay for inhibitors of the protease papain (AID 1645873);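 note: papain turnover of Z-FR-AMC read as the AMC fluorescence gain over 10 min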; for activity change, negative = inhibition: % is set by controls: 0 for no effect and ±100 for the full control effect", "settings": "papain Z-FR-AMC cleavage, AMC fluorescence; series mostly up to 49.8 µM; activity change, negative = inhibition: at the top concentration"}
{"compound": "CCCN1CCC[C@@H]2Cc3nc(N)ncc3C[C@H]21", "activity change, negative = inhibition": "3.33% (inactive)"}
{"compound": "CCC1(C2=NCCN2)Cc2ccccc2O1", "note": "(stereo unspecified)", "activity change, negative = inhibition": "-17.6% (inactive)"}
{"compound": "N#CC(C#N)=Cc1ccc(O)c(O)c1", "activity change, negative = inhibition": "-29.4% (inactive)"}
{"compound": "COc1ccccc1N1CCNCC1", "activity change, negative = inhibition": "30.2% (inactive)"}
{"compound": "c1ccc(C2CC2)c(OCC2=NCCN2)c1", "activity change, negative = inhibition": "5.85% (inactive)"}
{"compound": "Cc1ccc(S(=O)(=O)N[C@@H](CCCCN)C(=O)CCl)cc1", "Potency": "14.1 µM (active)"}
{"compound": "CC(C)=CCOc1c2occc2cc2ccc(=O)oc12", "activity change, negative = inhibition": "-9.09% (inactive)"}
{"compound": "CCCN1CCC[C@@H]2Cc3[nH]ncc3C[C@H]21", "Potency": "inactive"}
{"compound": "CC(CCc1ccccc1)NC(C)C(O)c1ccc(O)cc1", "note": "(stereo unspecified)", "activity change, negative = inhibition": "0.45% (inactive)"}
{"compound": "c1ccc2c(c1)OCC(C1=NCCN1)O2", "note": "(stereo unspecified)", "activity change, negative = inhibition": "8.91% (inactive)"}
{"compound": "CC(=O)[C@H]1CC[C@H]2[C@@H]3CC[C@H]4C[C@](C)(O)CC[C@]4(C)[C@H]3CC[C@]12C", "activity change, negative = inhibition": "-2.25% (inactive)"}
{"compound": "CC[C@@H](CO)NC(=O)[C@@H]1C=C2c3cccc4c3c(cn4C)C[C@H]2N(C)C1", "activity change, negative = inhibition": "-16.1% (inactive)"}
{"compound": "Cn1c(CCCC(=O)O)nc2cc(N(CCCl)CCCl)ccc21", "Potency": "25.1 µM (active)"}
{"compound": "O=C1NCN(c2ccccc2)C12CCN(CC1COc3ccccc3O1)CC2", "note": "(stereo unspecified)", "activity change, negative = inhibition": "3.87% (inactive)"}
{"compound": "O=c1[nH]c2ccccc2n1C1CCN(CCCC(c2ccc(F)cc2)c2ccc(F)cc2)CC1", "activity change, negative = inhibition": "31.9% (inactive)"}
{"system": "not listed separately", "experiment": "Primary qHTS for inhibitors of nuclear receptor binding SET domain protein 2 (NSD2) in an isogenic RCH-ACV NSD2 p.E1099K mutant (9B) (AID 1645876); note: nearly all actives have a fitted effect of over 70% in size; for activity change, negative = viability loss: % is set by controls: 0 for no effect and ±100 for the full control effect", "settings": "RCH-ACV NSD2 E1099K (9B) viability, CellTiter-Glo, 72 h; series mostly up to 44.9 µM; activity change, negative = viability loss: at the top concentration"}
{"compound": "CCCC(C)(COC(N)=O)COC(=O)NC(C)C", "note": "(stereo unspecified)", "activity change, negative = viability loss": "-4.56% (inactive)"}
{"compound": "CCCN1CCC[C@@H]2Cc3nc(N)ncc3C[C@H]21", "activity change, negative = viability loss": "4.76% (inactive)"}
{"compound": "Cc1cc(SCc2sc(-c3ccc(C(F)(F)F)c(F)c3)nc2C)ccc1OCC(=O)O", "activity change, negative = viability loss": "-11.6% (inactive)"}
{"compound": "CC(C)(C)NCC(O)c1cc(Cl)c(N)c(Cl)c1", "note": "(stereo unspecified)", "activity change, negative = viability loss": "-0.971% (inactive)"}
{"compound": "N#CC(C#N)=Cc1ccc(O)c(O)c1", "Potency": "9.44 µM (active)"}
{"compound": "Oc1ccc(Cl)cc1Cc1ccccc1", "Potency": "24.6 µM (active)"}
{"compound": "C=C1CC[C@@]2(O)[C@H]3Cc4ccc(O)c5c4[C@@]2(CCN3CC2CC2)[C@H]1O5", "outcome": "inactive"}
{"compound": "CC[C@@H](CO)NC(=O)[C@@H]1C=C2c3cccc4[nH]cc(c34)C[C@H]2N(C)C1", "activity change, negative = viability loss": "-20% (inactive)"}
{"compound": "COC[C@@H](NC(C)=O)C(=O)NCc1ccccc1", "Potency": "inactive"}
{"compound": "Oc1cc(Cl)ccc1Oc1ccc(Cl)cc1Cl", "Potency": "6.24 µM (active)"}
{"compound": "CCCN1CCC[C@@H]2Cc3[nH]ncc3C[C@H]21", "activity change, negative = viability loss": "-6.2% (inactive)"}
{"compound": "CC(CCc1ccccc1)NC(C)C(O)c1ccc(O)cc1", "note": "(stereo unspecified)", "activity change, negative = viability loss": "-6.43% (inactive)"}
{"compound": "CCCC1CCCCN1", "note": "(stereo unspecified)", "activity change, negative = viability loss": "4.38% (inactive)"}
{"compound": "CC(C)=CC1C(C(=O)OCc2cccc(Oc3ccccc3)c2)C1(C)C", "note": "(stereo unspecified)", "activity change, negative = viability loss": "-7.95% (inactive)"}
{"compound": "c1ccc2c(c1)OCC(C1=NCCN1)O2", "note": "(stereo unspecified)", "Potency": "9.44 µM (active)"}
{"compound": "CC(=O)[C@H]1CC[C@H]2[C@@H]3CC[C@H]4C[C@](C)(O)CC[C@]4(C)[C@H]3CC[C@]12C", "activity change, negative = viability loss": "7.79% (inactive)"}
{"compound": "CCC(C(N)=O)N1CCCC1=O", "note": "(stereo unspecified)", "activity change, negative = viability loss": "6.8% (inactive)"}
{"compound": "C[C@]12CCC(=O)C(O)=C1CC[C@@H]1[C@@H]2CC[C@]2(C)C(=O)CC[C@@H]12", "Potency": "inactive"}
{"compound": "Cc1sc2c(c1C)C(c1ccc(Cl)cc1)=N[C@@H](CC(=O)OC(C)(C)C)c1nnc(C)n1-2", "Potency": "0.372 µM (active)"}
{"compound": "CC(=O)Nc1cc([As](=O)(O)O)ccc1O", "outcome": "inactive"}
{"compound": "c1ccc2c(c1)Nc1ccccc1S2", "activity change, negative = viability loss": "-27.1% (inactive)"}
{"compound": "O=C1NCN(c2ccccc2)C12CCN(CC1COc3ccccc3O1)CC2", "note": "(stereo unspecified)", "activity change, negative = viability loss": "2.08% (inactive)"}
{"compound": "COc1ccc(C(=O)c2c(C)n(CCN3CCOCC3)c3ccccc23)cc1", "Potency": "23.5 µM (active)"}
{"compound": "O=C(O)P(=O)(O)O", "Potency": "inactive"}
{"compound": "CC(C)NCC(O)c1ccccc1Cl", "note": "(stereo unspecified)", "activity change, negative = viability loss": "8.44% (inactive)"}
{"compound": "C#CCOC(C(=O)OCCN(C)C)(c1ccccc1)c1ccccc1", "activity change, negative = viability loss": "-9.66% (inactive)"}
{"compound": "O=c1[nH]c2ccccc2n1C1CCN(CCCC(c2ccc(F)cc2)c2ccc(F)cc2)CC1", "Potency": "23.7 µM (active) and 5.78 µM (active)"}
